Experimental data published in PubChem BioAssay AID1851 (National Center for Advancing Translational Sciences (NCATS), 2009).
Where “and” joins values, the source holds several entries; their conditions need not be identical. Equal entries are not always repeated. Hit rate of the full screen: of about 16,000 compounds, about 2,600 (16%) were called active. About 20% were inconclusive and are not listed. Calls follow the shape of the dose curve; as a rule, active = well fitted curve in the direction sought with a large enough effect; inconclusive = small, poorly fitted or top-dose-only effect, or effect the other way; inactive = no such curve, though single readings can be large or run the other way. Only a sample is shown. The source holds several records for some structures; these can differ, active in one and inactive in another.

These molecules were tested against Cytochrome P450 2D6 (Homo sapiens) (UniProt P10635) (assay: Cytochrome panel assay with activity outcomes). Settings: recombinant CYP, pro-luciferin dealkylation, luminescence, p450-cyp2d6; series mostly up to 57.1 µM; activity, negative = inhibition: at the top concentration.
Cytochrome P450 2D6 (Homo sapiens), sequence (P10635 whole entry, looked up): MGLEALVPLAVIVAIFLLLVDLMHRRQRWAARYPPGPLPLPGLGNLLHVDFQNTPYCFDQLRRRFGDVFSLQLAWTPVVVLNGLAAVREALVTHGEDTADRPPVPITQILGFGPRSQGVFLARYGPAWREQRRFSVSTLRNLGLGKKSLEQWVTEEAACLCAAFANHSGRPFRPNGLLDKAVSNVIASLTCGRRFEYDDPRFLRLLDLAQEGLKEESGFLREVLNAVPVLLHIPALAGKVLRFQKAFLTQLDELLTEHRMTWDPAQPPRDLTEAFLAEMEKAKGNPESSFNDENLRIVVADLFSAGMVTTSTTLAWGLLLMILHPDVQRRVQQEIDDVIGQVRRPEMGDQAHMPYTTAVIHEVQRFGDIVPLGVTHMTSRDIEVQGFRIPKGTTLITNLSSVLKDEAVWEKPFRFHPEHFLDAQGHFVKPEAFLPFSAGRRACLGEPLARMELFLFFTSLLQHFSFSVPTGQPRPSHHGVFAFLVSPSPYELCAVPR
% is scaled to controls: 0 for no effect and ±100 for the full control effect.

Compound | activity, negative = inhibition | AC50
CCCCNC(=O)Cc1coc2ccc3ccccc3c12 |  | 10000 nM (active)
CCOc1ccc(/C(O)=C2\C(=O)C(=O)N(CCOCCO)C2c2ccccc2OC)cc1 (centres undefined) | -1.52% (inactive) | 
NS(=O)(=O)c1ccc(N=C2C(=O)Nc3ccccc32)cc1 | 2.35% [at 11.4 µM] (inactive) | 
CCOc1cc(/C=N/NC(=O)CNc2cccc(C)c2)ccc1OC(=O)c1ccccc1 | -19.5% (inactive) | 
CCN(CC)c1ccc(N2C(=O)/C(=C/c3cccnc3)SC2=S)cc1 | 20.9% (inactive) | 
O=c1c(-c2ccc(Cl)cc2)nc2cnc(N3CCOCC3)nc2n1CCc1ccccc1 | 3.89% (inactive) | 
CNc1nc(-c2cccc(C#N)c2)nc2ccccc12 | 8.46% (inactive) | 
CCc1nc(SCC(=O)NCCc2ccccc2)c2oc3ccccc3c2n1 | -12.7% (inactive) | 
CC(C)NC(=O)N1CCC2(CC1)CCN(C(=O)c1cccc(F)c1)CC2 | 4.28% (inactive) | 
CN(C)Cc1ccccc1-c1nccc(Nc2ccc(F)cc2)n1 |  | 10000 nM (active)
O=C(Nc1cccc(-c2cnc3ccccc3n2)c1)c1ccc(Cl)cc1 | -4.08% (inactive) | 
Cc1ccc(S(=O)(=O)N=Nc2c(O)[nH]c3cc(O)c(C(=O)O)cc23)cc1 | 6.63% [at 11.4 µM] (inactive) | 
CCN(CC)Cc1c(O)c(Cl)cc2c3c(c(=O)oc12)CCCC3 |  | 2510 nM (active)
Cc1ccc(Oc2nc(-c3ccccc3)ncc2S(C)(=O)=O)cc1 | -12.2% (inactive) | 
COc1ccc2[nH]c(=O)c(CN(CCO)C(=O)c3cccs3)cc2c1 | 5.47% (inactive) | 
COc1ccc(C[C@@](C)(N)C(=O)O)cc1OC | 1.3% [at 25.6 µM] (inactive) | 
CCCCCCCCCCCCCCC/C=C\[C@H](O)[C@@H](NC(=O)CCCCCCCCCCCCC)OC (tested in a mixture with another compound) | 2.02% (inactive) | 
CC(=O)N[C@H](c1ccccc1)[C@@]1(C)C[C@@H]1[C@@H](C)C(=O)Nc1ccc2ccccc2c1 |  | 2000 nM (active)
CNC(=O)Oc1ccc2c(c1)[C@@]1(C)CCN(C)[C@@H]1N2C |  | 1.26 µM (active) and 631 nM (active)
CCC(=O)OCc1c(C(F)(F)F)nn(C)c1Sc1ccc(F)cc1 | -17.1% (inactive) | 
O=C(O)CN(CCOCCOCCN(CC(=O)O)CC(=O)O)CC(=O)O | -4.91% (inactive) | 
O=C1CCCCC(=O)c2ccccc2N1 | -11.6% (inactive) | 
O=C(Cc1ncc(C(F)(F)F)cc1Cl)Nc1cccc(Br)c1 |  | 398 nM (active)
COCCN1CN=C(Nc2nc3ccccc3o2)NC1 | 12% (inactive) | 
N#Cc1cccc(NC(=O)N2CCCC3(CCN(C(=O)c4ccco4)CC3)C2)c1 |  | inactive

Compound | activity, negative = inhibition | AC50
COc1ccc(NC(=O)c2ccc3c(=O)n(Cc4ccco4)c(=S)[nH]c3c2)c(OC)c1 | -14.5% (inactive) | 
Cc1ccc(=O)n(-c2ccccc2)c1 |  | inactive
C=CCN1C(=O)CN=C1Nc1ccccc1 | 2.01% (inactive) | 
CC(C)CCNC(=O)Cc1ccccc1[N+](=O)[O-] | -21.8% (inactive) | 
O=C(CN(C(=O)CSc1nc2ccccc2o1)c1cccc(F)c1)NC1CCCCC1 |  | 12600 nM (active)
OC(CCN1CCCCC1)(c1ccccc1)c1ccccc1 |  | 5010 nM (active)
CCOC(=O)C1=C(CN2c3ccccc3CC2C)NC(=O)NC1c1ccccc1 (centres undefined) | -19.8% (inactive) | 
CCOC(=O)CN1N=C(/C=C/c2ccc(C)cc2)CCC1=O | -3.19% (inactive) | 
CCOc1ccc2nc3cc(N=Nc4ccc(N)nc4N)ccc3c(N)c2c1 | -4.78% [at 11.4 µM] (inactive) | 
COc1ccc(CSC2=C(C#N)C(=O)NC3(CCCCC3)S2)cc1 | -3.33% [at 11.4 µM] (inactive) | 
O=C(O)[C@@H]1CCCN1Cc1cc2ccccc2c2ccccc12 | 10.3% [at 11.4 µM] (inactive) | 
COc1ccc2nc(NC(C)=O)sc2c1 | -22% (inactive) | 
Cc1cc([N+](=O)[O-])nn1Cc1ccccc1F | -8.89% (inactive) | 
Cn1c(=O)c2[nH]c(COCc3nc4c([nH]3)c(=O)n(C)c(=O)n4C)nc2n(C)c1=O | 3.11% [at 11.4 µM] (inactive) | 
C[C@H](C(=O)c1ccncc1)c1ccccn1 | -3.93% [at 11.4 µM] (inactive) | 
CCNc1ncc2nc(CCc3ccccc3)c(=O)n(-c3ccc(OC)cc3)c2n1 |  | 251 nM (active)
O=S1(=O)OC(c2ccc(O)cc2)(c2ccc(O)cc2)c2ccccc21 | 12.2% [at 11.4 µM] (inactive) | 
COCCn1c(Cc2ccccc2)nnc1SCc1nc2ccccc2c(=O)[nH]1 | 7.43% (inactive) | 
CC(C)=CCC/C(C)=C/CO/N=C1/[C@H]2O[C@@H]2[C@@H](O)[C@H]2[C@H]1CCn1c(=O)n(Cc3cc4c(cc3Cl)OCO4)c(=O)n12 | -10.5% [at 11.4 µM] (inactive) | 
COc1ccc(NC(=O)N2CCC3(CC2)CCN(C(=O)c2csnn2)CC3)cc1 | 3.56% (inactive) | 
Cc1ccccc1NC(=S)NN1CCN(C)CC1 | -0.0224% (inactive) | 
CC1(C)Oc2cc(N)c([N+](=O)[O-])cc2O1 | -5.57% (inactive) | 
COc1cccc(C(c2c(C)[nH]n(-c3ccccc3)c2=O)c2c(C)[nH]n(-c3ccccc3)c2=O)c1O | 1.65% (inactive) | 
CC(=O)c1sc(NC(=O)C(C)C)nc1C | 1.86% (inactive) | 
O=[N+]([O-])c1ccc(CSc2ncnc3c2ncn3[C@@H]2O[C@@H](CO)[C@@H](O)[C@H]2O)cc1 | 2.45% (inactive) | 

Compound | activity, negative = inhibition | AC50
CC[N+](CC)(CC)CC[C@](O)(c1ccccc1)C1CCCCC1 |  | 20 nM (active)
C#CCCCO/N=C1/C[C@@H](O)[C@@H](O)[C@@H]2[C@@H]3C(=O)N(CC)C(=O)[C@H]3CC[C@@H]12 | -16.9% [at 11.4 µM] (inactive) | 
O=C1C2C3C=CC(C3)C2C(=O)N1/N=C/c1cn(Cc2ccc(F)cc2)c2ccccc12 (centres undefined) | -15.6% (inactive) | 
Cc1ccc(NNS(=O)(=O)c2ccc(C)cc2)cc1 |  | 5620 nM (active)
c1csc(CNCCCN2CCOCC2)c1 | -19.4% (inactive) | 
Cc1ccc(S(=O)(=O)NNc2ccccc2)cc1 |  | 7940 nM (active)
CN(C)CCNc1ncnc2c1sc1nc(N3CCOCC3)c3c(c12)CC(C)(C)SC3 | -6.95% (inactive) | 
O=C(O)CC[C@@H](C(=O)O)N1C(=O)[C@@H]2[C@@H]3CC[C@H](C3)[C@@H]2C1=O | 13.3% [at 11.4 µM] (inactive) | 
O=C(Oc1ccccc1)N1CCC[C@@]2(CCN(c3ccccn3)C2)C1 |  | 7940 nM (active)
NNC(=O)c1nn(-c2ccc(Cl)cc2)ccc1=O | -1.71% (inactive) | 
FC(F)(F)c1ccc(/C=N/N2CCN(Cc3cccc4ccccc34)CC2)cc1 |  | inactive
NC1=C2NC=N[C@@H]2N(C/C=C\c2ccccc2)C=N1 | -12.6% [at 11.4 µM] (inactive) | 
Nc1n[nH]c2ccccc12 | -3.15% [at 11.4 µM] (inactive) | 
COc1cc(C(=O)Nc2ccc3c(c2)OCCO3)c(-n2cnnn2)cc1OC | -12.8% (inactive) | 
COc1ccc2c(c1)C(=O)N(CCc1ccc(S(=O)(=O)NC(=O)NC3CCCCC3)cc1)C(=O)C2(C)C |  | inactive
Cc1cc2ccccn2c1C(=O)c1ccc(Cl)cc1 |  | 17800 nM (active)
CC(C)CC(=O)Nc1sc2c(c1C#N)CC(C)(C)NC2(C)C |  | 7940 nM (active)
COCCn1c(=O)c(-c2cn(C)c3ccccc23)nc2cnc(OCc3ccccc3)nc21 | -5.75% (inactive) | 
CCOC(=O)CSc1n[nH]c(NC(=O)c2cccc(C)c2)n1 | 12% (inactive) | 
CC(C)COP(=O)(OCC(C)C)C(O)c1ccccc1F (centres undefined) | -0.495% (inactive) | 
Cc1onc(-c2c(F)cccc2Cl)c1C(=O)N[C@H]1C(=O)N2[C@H]1SC(C)(C)[C@H]2C(=O)O | 1.45% [at 25.6 µM] (inactive) | 
COc1ccc2oc(=O)c(C(=O)Oc3ccc(NC(C)=O)cc3)cc2c1 | -14.8% (inactive) | 
CCC/C=C(\CCC)C(NC(=O)Oc1ccc(F)cc1)c1ccc(C(=O)OC)cc1 (centres undefined) | -20.4% (inactive) | 
CCN(CC)S(=O)(=O)c1ccc(NC(=O)COC(=O)c2ccc(Br)o2)cc1 |  | 3160 nM (active)
CCOP(=O)(OCC)c1nc(/C=C/c2ccccc2)oc1NCc1ccccc1 | -19.8% (inactive) | 

Compound | activity, negative = inhibition | AC50
O=S(=O)(N/N=C\c1cn(-c2ccccc2)nc1-c1ccccc1)c1ccccc1 |  | 112 nM (active)
CC1(C)C(=O)N(CCN2CCC(C(=O)c3ccc(F)cc3)CC2)c2ccccc21 |  | 1260 nM (active)
Cc1ccccc1C(=O)N1CCN(c2ccc([N+](=O)[O-])c(NCc3ccco3)c2)CC1 | -21.7% (inactive) | 
CCOC(=O)n1c(=O)n(Cc2c(Cl)cccc2Cl)c2ccccc21 | -12.5% (inactive) | 
CC[C@]1(O)C[C@@H]2CN(CCc3c([nH]c4ccccc34)[C@](C(=O)OC)(c3cc4c(cc3OC)N(C=O)[C@H]3[C@@](O)(C(=O)OC)[C@H](C(=O)OC)[C@@]5(CC)C=CCN6CC[C@]43[C@H]65)C2)C1 | 10.5% (inactive) | 
CC(=O)Nc1ccc(OC[C@@H](O)CNC(C)C)cc1 |  | inactive and 3.16 µM (active)
O=C(CSc1nc2ccccc2o1)NC(=O)NCc1ccccc1 | -3.58% (inactive) | 
O=S(=O)(c1ccccc1)N1CCC2(CCN(C(c3ccccc3)c3ccccc3)CC2)CC1 | -11.1% (inactive) | 
Cn1c(=O)[nH]c2ncn(C)c2c1=O | 7.29% (inactive) | 
OCCN=c1cc(-c2ccccc2)oc2ccc(Cl)cc12 |  | 6310 nM (active)
CCN(CC)CCOC(=O)C1(c2ccc([N+](=O)[O-])cc2)CCCC1 |  | 3.98 µM (active) and 5.01 µM (active)
COc1cc(/C=C(\C#N)C(=O)NCC2CCCO2)c([N+](=O)[O-])cc1OC (centres undefined) | -17.7% (inactive) | 
Cc1ccc(N=Nc2c(N)[nH]n3c(=O)c4c(nc23)CCCC4)cc1 | -22% (inactive) | 
COc1ccc2c(c1[N+](=O)[O-])CCC/C2=N/OC(=O)c1cccc2ccccc12 | -1.88% (inactive) | 
O=C(O)C1CC2(C1)CC(C(=O)O)C2 (centres undefined) | 10.8% [at 11.4 µM] (inactive) | 
Cc1cccc(-c2noc(-c3cc4ccccc4oc3=O)n2)c1 | -19.7% (inactive) | 
Cc1nc(CN2CCCCC2)c(O)c(=O)[nH]1 | -19.7% [at 11.4 µM] (inactive) | 
Cc1ccccc1N1CCN(S(=O)(=O)C[C@@]23CC[C@H](C[C@H]2NC(=O)[C@@H](N)CCS(C)(=O)=O)C3(C)C)CC1 | -4.72% (inactive) | 
O=C1Oc2ccccc2C2(O)C3CCCCCC3C12 (centres undefined) | -17.5% (inactive) | 
Cc1ccc(C(=O)COC(=O)CNC(=O)C(c2ccccc2)c2ccccc2)cc1[N+](=O)[O-] | -8.5% (inactive) | 
COc1ncc2nc(-c3ccc(Cl)cc3)c(=O)n(-c3ccccc3)c2n1 | -2.38% (inactive) | 
CCCCOc1cc(C[C@@H]2CNC(=O)N2)ccc1OC | 4.47% (inactive) | 
COc1ccc(-c2nc3cnc(Nc4ccccc4)nc3n(CCC#N)c2=O)cc1 |  | inactive
O=C(Nc1cccc2ccccc12)/C(=C/c1ccc([N+](=O)[O-])cc1)NC(=O)c1ccccc1 | -6.79% (inactive) | 
